Results reported in PubChem BioAssay (EPA / NIEHS).
Activity calls are given as the source filed them. Rule for the calls: active = hit-call score of the fitted dose curve at least 0.9, where 1 is the maximum; inactive = score below 0.9.

assay: UKN2_HCS_IMR90_neural_migration: University of Konstanz (UKN) Leist Lab Neural Crest Cell Migration Assay in human induced IMR90 Pluripotent Stem Cells (UKN2) (AID 2284204); settings: actives raise or lower the signal
Method in brief: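 High-content imaging of calcein-AM and Hoechst stained cells quantifies migration into a stopper-defined gap after 24 h compound exposure. Neural crest cells from IMR90 iPSC migrated 24 h in EGF/FGF N2-S medium before dosing; DMSO baseline.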

Row | Structure (SMILES) | outcome | AC50
1 | CCCCOC(=O)c1ccccc1C(=O)OCc1ccccc1 | inactive | –
2 | CC(C)COC(=O)c1ccccc1C(=O)OCC(C)C | inactive | –
3 | COC(=O)Nc1nc2ccccc2[nH]1 | inactive | –
4 | COP(=S)(OC)SCN1C(=O)c2ccccc2C1=O | inactive | –
5 | CNC(=O)Oc1cccc2c1OC(C)(C)C2 | inactive | –
6 | CCC[CH2][Sn]([Cl])([CH2]CCC)[CH2]CCC | – | 0.195 µM (active)

assay: IUF_NPC1b_proliferation_BrdU_72hr: Leibniz Research Institute for Environmental Medicine (IUF) 72-hour Neural Progenitor Cell Bromodeoxyuridine (BrdU) Proliferation Assay (NPC1b) (AID 2284207); settings: not given
Method in brief: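 Human fetal cortex-derived (GW 16-19) neural progenitor spheres, 0.25-0.35 mm, one per well in EGF/FGF proliferation medium, exposed to compound for 72 h at 37C, pH 7.2-7.6. BrdU incorporation over the final 16 h read by luminescence ELISA, relative to DMSO.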

Row | Structure (SMILES) | AC50 | outcome
7 | CCCCOC(=O)c1ccccc1C(=O)OCc1ccccc1 | 82 µM (active) | –
8 | CC(C)COC(=O)c1ccccc1C(=O)OCC(C)C | – | inactive
9 | COC(=O)Nc1nc2ccccc2[nH]1 | 18.4 µM (active) | –
10 | COP(=S)(OC)SCN1C(=O)c2ccccc2C1=O | 0.499 µM (active) | –
11 | O=P(OCCCl)(OCCCl)OCCCl | – | inactive
12 | CNC(=O)Oc1cccc2c1OC(C)(C)C2 | – | inactive
13 | CCC[CH2][Sn]([Cl])([CH2]CCC)[CH2]CCC | 0.112 µM (active) | –
14 | [O-][Cl+]O | 2.18 µM (active) | –
15 | CC(C)(C)C(O)(CCc1ccc(Cl)cc1)Cn1cncn1 (configuration not stated) | – | inactive
16 | OCCOCCO | – | inactive

assay: IUF_NPC1a_proliferation_area_72hr: Leibniz Research Institute for Environmental Medicine (IUF) 72-hour Neural Progenitor Cell Proliferation Area Assay (NPC1a) (AID 2284208); settings: not given
Method in brief: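 Read-out: increase in sphere area over 72 h by automated phase-contrast imaging, fitted in positive direction versus DMSO baseline. One hNPC sphere (0.25-0.35 mm) per well in EGF/FGF medium; growth-factor withdrawal served as positive control.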

Row | Structure (SMILES) | outcome | AC50
17 | CCCCOC(=O)c1ccccc1C(=O)OCc1ccccc1 | inactive | –
18 | CC(C)COC(=O)c1ccccc1C(=O)OCC(C)C | inactive | –
19 | COC(=O)Nc1nc2ccccc2[nH]1 | inactive | –
20 | COP(=S)(OC)SCN1C(=O)c2ccccc2C1=O | inactive | –
21 | O=P(OCCCl)(OCCCl)OCCCl | inactive | –
22 | CNC(=O)Oc1cccc2c1OC(C)(C)C2 | inactive | –
23 | CCC[CH2][Sn]([Cl])([CH2]CCC)[CH2]CCC | – | 0.673 µM (active)
24 | [O-][Cl+]O | inactive | –
25 | CC(C)(C)C(O)(CCc1ccc(Cl)cc1)Cn1cncn1 (configuration not stated) | inactive | –
26 | OCCOCCO | inactive | –

assay: IUF_NPC1_viability_72hr: Viability Assessment at 72 hours in the Leibniz Research Institute for Environmental Medicine (IUF) Neural Progenitor Cell Proliferation Assay (NPC1) (AID 2284209); settings: not given
Method in brief: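 Three-day continuous exposure of human neural progenitor spheres under EGF/FGF-driven proliferation; cell viability scored by alamar blue signal versus DMSO.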

Row | Structure (SMILES) | outcome | AC50
27 | CCCCOC(=O)c1ccccc1C(=O)OCc1ccccc1 | inactive | –
28 | CC(C)COC(=O)c1ccccc1C(=O)OCC(C)C | inactive | –
29 | COC(=O)Nc1nc2ccccc2[nH]1 | inactive | –
30 | COP(=S)(OC)SCN1C(=O)c2ccccc2C1=O | inactive | –
31 | O=P(OCCCl)(OCCCl)OCCCl | inactive | –
32 | CNC(=O)Oc1cccc2c1OC(C)(C)C2 | inactive | –
33 | CCC[CH2][Sn]([Cl])([CH2]CCC)[CH2]CCC | – | 0.535 µM (active)
34 | [O-][Cl+]O | inactive | –
35 | CC(C)(C)C(O)(CCc1ccc(Cl)cc1)Cn1cncn1 (configuration not stated) | – | 0.439 µM (active)
36 | OCCOCCO | inactive | –

assay: CCTE_Mundy_HCI_Cortical_Synap_Neur_Matur_BPCount: CCTE's Synaptogenesis and Neurite Maturation Assay in rat cortical cells for Branch Point Count, Mundy Lab (AID 2284211); settings: not given
Method in brief: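 In this multiplexed morphology assay, cortical cells from rat receive chemicals at DIV 7 and are fixed at DIV 12, then immunostained and imaged; branch points are counted, with DMSO as baseline.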

Row | Structure (SMILES) | AC50 | outcome
37 | CCCCOC(=O)c1ccccc1C(=O)OCc1ccccc1 | 10 µM (active) | –
38 | CC(C)COC(=O)c1ccccc1C(=O)OCC(C)C | 76.7 µM (active) | –
39 | ClC1=C(Cl)C2(Cl)C3C(Cl)C=CC3C1(Cl)C2(Cl)Cl (configuration not stated) | 13.3 µM (active) | –
40 | COC(=O)Nc1nc2ccccc2[nH]1 | 4.14 µM (active) | –
41 | COP(=S)(OC)SCN1C(=O)c2ccccc2C1=O | – | inactive
42 | Nc1cc(Cl)cc(C(=O)O)c1Cl | – | inactive
43 | CNC(=O)Oc1cccc2c1OC(C)(C)C2 | – | inactive
44 | CCC[CH2][Sn]([Cl])([CH2]CCC)[CH2]CCC | 0.0481 µM (active) | –
45 | [O-][Cl+]O | – | inactive
46 | CC(C)(C)C(O)(CCc1ccc(Cl)cc1)Cn1cncn1 (configuration not stated) | 11.2 µM (active) | –
47 | CN(C)[C@@H]1C(=O)C(C(N)=O)=C(O)[C@@]2(O)C(=O)C3=C(O)c4c(O)cccc4[C@@](C)(O)[C@H]3C[C@@H]12 | 0.474 µM (active) | –
48 | OCCOCCO | – | inactive

assay: CCTE_Mundy_HCI_Cortical_NOG_NeuriteCount: CCTE's Neurite Outgrowth Assay in rat cortical cells for Neurite Count, Mundy Lab (AID 2284212); settings: not given;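 note: cells fixed about two days after chemical exposure began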
Method in brief: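 Rat cortical primary cells; compound added 2 h post-plating, 1/10 dilution of working solution. Anti-betaIII-tubulin/AF488 ICC; ArrayScan neurite count vs DMSO.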

Row | Structure (SMILES) | outcome | AC50
49 | CCCCOC(=O)c1ccccc1C(=O)OCc1ccccc1 | inactive | –
50 | CC(C)COC(=O)c1ccccc1C(=O)OCC(C)C | inactive | –
51 | ClC1=C(Cl)C2(Cl)C3C(Cl)C=CC3C1(Cl)C2(Cl)Cl (configuration not stated) | – | 17.6 µM (active)
52 | COC(=O)Nc1nc2ccccc2[nH]1 | inactive | –
53 | COP(=S)(OC)SCN1C(=O)c2ccccc2C1=O | inactive | –
54 | Nc1cc(Cl)cc(C(=O)O)c1Cl | inactive | –
55 | CNC(=O)Oc1cccc2c1OC(C)(C)C2 | inactive | –
56 | CCC[CH2][Sn]([Cl])([CH2]CCC)[CH2]CCC | – | 0.112 µM (active)
57 | [O-][Cl+]O | inactive | –
58 | CC(C)(C)C(O)(CCc1ccc(Cl)cc1)Cn1cncn1 (configuration not stated) | inactive | –
59 | CN(C)[C@@H]1C(=O)C(C(N)=O)=C(O)[C@@]2(O)C(=O)C3=C(O)c4c(O)cccc4[C@@](C)(O)[C@H]3C[C@@H]12 | inactive | –
60 | OCCOCCO | inactive | –

assay: CCTE_Mundy_HCI_Cortical_NOG_NeuriteLength: CCTE's Neurite Outgrowth Assay in rat cortical cells for Neurite Length, Mundy Lab (AID 2284213); settings: not given;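 for AC50: neurites imaged about 48 to 50 h after chemical exposure began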
Method in brief: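 First, rat primary cortical cells were plated and, 2 h later, given test chemical as a 1/10 dilution. Finally, βIII-tubulin immunostaining enabled automated imaging of neurite length.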

Row | Structure (SMILES) | outcome | AC50
61 | CCCCOC(=O)c1ccccc1C(=O)OCc1ccccc1 | inactive | –
62 | CC(C)COC(=O)c1ccccc1C(=O)OCC(C)C | inactive | –
63 | ClC1=C(Cl)C2(Cl)C3C(Cl)C=CC3C1(Cl)C2(Cl)Cl (configuration not stated) | – | 22.5 µM (active)
64 | COC(=O)Nc1nc2ccccc2[nH]1 | – | 12.5 µM (active)
65 | COP(=S)(OC)SCN1C(=O)c2ccccc2C1=O | inactive | –
66 | Nc1cc(Cl)cc(C(=O)O)c1Cl | inactive | –
67 | CNC(=O)Oc1cccc2c1OC(C)(C)C2 | inactive | –
68 | CCC[CH2][Sn]([Cl])([CH2]CCC)[CH2]CCC | – | 0.0882 µM (active)
69 | [O-][Cl+]O | inactive | –
70 | CC(C)(C)C(O)(CCc1ccc(Cl)cc1)Cn1cncn1 (configuration not stated) | inactive | –
71 | CN(C)[C@@H]1C(=O)C(C(N)=O)=C(O)[C@@]2(O)C(=O)C3=C(O)c4c(O)cccc4[C@@](C)(O)[C@H]3C[C@@H]12 | inactive | –
72 | OCCOCCO | inactive | –
